This note sets out measurements from PubChem BioAssay AID1851 (National Center for Advancing Translational Sciences (NCATS), 2009).

Several values for one entry are separate records, joined by “and”; a condition that tells them apart may be missing. Equal entries are not always repeated. Among all 16,000 compounds or so, about 4,000 (25%) were called active. Inconclusive results (about 26%) are left out. The call rests on the fitted dose curve; in most records, active means well fitted curve in the direction sought with a large enough effect; inconclusive means small, poorly fitted or top-dose-only effect, or effect the other way; inactive means no such curve, though single readings can be large or run the other way. Not all results are given here.

The AC50 is the concentration at which the activity in the assay is half-maximal.
On the % scale 0 is the no-effect control and ±100 the full control effect.

Chain of Cytochrome P450 2C9 (Homo sapiens) (P11712 whole entry, looked up): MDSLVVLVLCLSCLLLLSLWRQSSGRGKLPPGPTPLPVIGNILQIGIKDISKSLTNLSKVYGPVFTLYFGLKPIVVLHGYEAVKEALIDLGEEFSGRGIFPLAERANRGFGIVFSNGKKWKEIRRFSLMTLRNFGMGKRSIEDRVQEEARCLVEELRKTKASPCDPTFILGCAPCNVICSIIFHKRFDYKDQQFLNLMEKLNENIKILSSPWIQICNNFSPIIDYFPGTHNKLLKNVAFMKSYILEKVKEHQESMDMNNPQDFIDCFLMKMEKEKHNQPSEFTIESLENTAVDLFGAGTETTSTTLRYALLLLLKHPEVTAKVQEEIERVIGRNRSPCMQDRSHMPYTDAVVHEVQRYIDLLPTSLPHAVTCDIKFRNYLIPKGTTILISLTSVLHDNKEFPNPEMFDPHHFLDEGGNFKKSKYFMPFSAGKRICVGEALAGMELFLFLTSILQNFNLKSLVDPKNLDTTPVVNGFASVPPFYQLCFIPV

This experiment has as its target Cytochrome P450 2C9 (Homo sapiens) (UniProt P11712). Nature of the experiment: Cytochrome panel assay with activity outcomes. The following applies: recombinant CYP, pro-luciferin dealkylation, luminescence, p450-cyp2c9; series mostly up to 57.1 µM.
As for `c1ccc(-c2nc(-c3cccs3)[nH]c2-c2ccccc2)cc1`, the AC50 was 6.31 µM (active).
On to `Nc1nc(-c2cc(-c3cccc4ccccc34)nc(N)n2)cc(-c2cccc3ccccc23)n1`, for which the activity, negative = inhibition was 10.6% [at 11.4 µM] (inactive).
Same read-out and setting: the result for `COc1ccccc1-c1cncnc1NCc1cnc(C)cn1` reads 14.1% [at 2.29 µM] (inactive).
`Cc1ccccc1NC(=S)NN1CCN(C)CC1`: the AC50 result was “inactive”.
Consider `OCCCNCc1ccccn1`, for which the activity, negative = inhibition was 9.34% [at 11.4 µM] (inactive).
On the same count and under the same terms, for `Cn1c([N+](=O)[O-])cnc1COC(N)=O` the value was 29.3% [at 25.6 µM] (inactive).
With `COc1cccc(-c2nc(NCc3cccs3)c3ccccc3n2)c1`, the activity, negative = inhibition is -29.3% [at 2.29 µM] (inactive).
Regarding `FC(F)(F)c1ccccc1-c1cc(NCc2cccnc2)ncn1`, the activity, negative = inhibition was 16.9% [at 2.29 µM] (inactive).
For `C/C(CC(=O)NCc1ccco1)=N\NC(=O)Cc1ccccc1`, the AC50 result is “inactive”.
`CC(CO)Nc1nc(SCc2ccccc2)nc2sc3c(c12)CCC3` (centres undefined): the concentration at half-maximal activity (AC50) is 4.47 µM (active).
Take `Cc1noc(C)c1-c1nccc(N2CCN(C)CC2)n1`: the activity, negative = inhibition is 14.4% [at 2.29 µM] (inactive).
On to `COc1ccc(-n2c(=O)c(C)nc3cnc(N(C)C)nc32)cc1`, for which the AC50 entry is “inactive”.
Take `CC1(C)[C@@H]2CC[C@]1(CC(=O)O)[C@H](Cl)C2`: the activity, negative = inhibition is 4.29% [at 11.4 µM] (inactive).
On to `COc1cc(/C=C2\SC(=S)N(Nc3ccccc3)C2=O)cc(OC)c1OC`, for which the concentration at half-maximal activity (AC50) was 6.31 µM (active).
With `CC(C)c1cccc2c([Si](C)(C)C)c3c(nc12)-c1cccc(=O)n1C3`, the AC50 was 2 µM (active).
On the same count and under the same terms, the result for `CCOC(=O)c1c(N2C(=O)Nc3cc(Cl)c(Cl)cc3N2O)sc2c1CCCCC2` reads 3.55 µM (active).
Take `O=C1c2cccnc2C(O)N1C1CCCCC1` (centres undefined): the AC50 entry is “inactive”.
Regarding `Cc1ccc(C2CC2C(=O)NN)cc1` (centres undefined), the AC50 is 14.1 µM (active).
The same measure, in the same setting: for `Cc1cc(SCC(=O)c2ccccc2)nc(SCC(=O)c2ccccc2)n1` the value was 0.891 µM (active); for `O=C(Cn1cccc1)NC1CCCCCC1`, “inactive”; for `Cc1ccc(NC2=NC(c3ccccc3)n3c(nc(C)cc3=O)N2)c(C)c1` (centres undefined), 35.5 µM (active).
On the same count and under the same terms, for `COc1cccc(Nc2ncc3nc(-c4ccc(Cl)cc4)c(=O)n(CCC#N)c3n2)c1` the value was “inactive”.
On to `COc1ccccc1S(=O)(=O)Nc1ccc(-c2nnc3n2CCCCC3)cc1`, for which the AC50 entry is “inactive”.
Turning to `CNS(=O)(=O)c1ccccc1C(=N)c1ccccc1`, the activity, negative = inhibition is 9.68% [at 11.4 µM] (inactive).
Take `CC(C)(C)c1ccc(O)c(CN(Cc2c(O)ccc3ccccc23)C2CCCCC2)c1`: the activity, negative = inhibition is -19% [at 11.4 µM] (inactive).
As to `Cc1cc2nc(CCN(C(=S)NCC(C)C)C3CCCC3)[nH]c2cc1C`, the AC50 is 7.94 µM (active).
Turning to `NNC(=O)c1nn(-c2ccc(Cl)cc2)ccc1=O`, the AC50 entry is “inactive”.
Consider `Cc1nn(C(=O)c2ccco2)c(C)c1Sc1ccc(Br)cc1`, for which the AC50 was 3.98 µM (active).
Same read-out and setting: for `CCCc1nnc(SCC(=O)N2CCCCC2)n1CCCOC` the value was “inactive”.
In the case of `C[C@@H](C(=O)Nc1ccc2ccccc2c1)[C@H]1C[C@]1(C)[C@H](NS(=O)(=O)c1ccc2ccccc2c1)c1ccccc1`, the AC50 result is “inactive”.
On to `CCN(CC(=O)O)CC(=O)O`, for which the activity, negative = inhibition was 8.87% [at 11.4 µM] (inactive).
Regarding `CC[N+](CC)(CC)CC[C@](O)(c1ccccc1)C1CCCCC1`, the activity, negative = inhibition is -9.66% [at 25.6 µM] (inactive).
As to `Cc1ccc2nc(N/N=C/c3ccccc3C#N)nc(-c3ccccc3)c2c1`, the AC50 was 7.08 µM (active).
With `CC(CCc1ccccc1)NC(=O)/C=C/c1ccccc1` (centres undefined), the AC50 is 7.08 µM (active).
Still for that read-out and setting: the result for `Cc1cc2cc(C)c3nnc(SCC(=O)NCc4ccc5c(c4)OCO5)n3c2cc1C` reads “inactive”; that for `COC(=O)[C@@]1(Cc2ccc(F)cc2)[C@H]2c3cc(C(=O)N4CCCC4)n(CCc4c[nH]c5ccccc45)c3C[C@H]2CN1C(=O)c1ccccc1`, 2.51 µM (active).
Turning to `NCCCCN`, the AC50 entry is “inactive”.
For the compound `Cc1sc(=NC(=O)c2ccco2)n(C)c1-c1ccccc1`, the AC50 was 1.12 µM (active).
Same read-out and setting: for `Cc1ccccc1NC(=S)NC(=O)c1cc(-c2ccccc2)nc2ccccc12` the value was 3.55 µM (active); for `CN(C)S(=O)(=O)Oc1ccc(Cl)cc1C(=O)Nc1cccc(C(F)(F)F)c1`, 7.94 µM (active).
In the case of `O=C(Nc1nnc(C2CC2)s1)c1cc(S(=O)(=O)N2CCN(c3ccccc3)CC2)ccc1Cl`, the AC50 was 7.08 µM (active).
Take `O=C(N/N=C/c1cc([N+](=O)[O-])ccc1N1CCNCC1)c1ccc([N+](=O)[O-])cc1`: the AC50 result is “inactive”.
Take `O=C1c2ccccc2C(=O)N1CCCCN(C(=O)c1ccc([N+](=O)[O-])cc1)c1ccc(Cl)cc1`: the AC50 is 1.78 µM (active).
On the same count and under the same terms, the result for `Cn1c2c(c(=O)n(C)c1=O)CN(CCN1CCNCC1)CN2` reads “inactive”; that for `CCn1c2ccccc2c2cnc(N=CN(C)C)c(C#N)c21`, 14.1 µM (active).
Regarding `CN(C)C(=O)c1ccc(-c2ccc3ncnc(N4CCNCC4)c3c2)cc1`, the activity, negative = inhibition is 6.81% [at 2.29 µM] (inactive).
With `N#Cc1c(N2CCN(C(=O)c3ccccc3Cl)CC2)nc(-c2ccccc2)c2c1CCCC2`, the AC50 was 2.51 µM (active).
Still for that read-out and setting: the result for `Cc1nc2cnc(N3CCN(C)CC3)nc2n(Cc2ccc(F)cc2)c1=O` reads “inactive”.
Turning to `CO[C@@H]1COC(=O)CCC[C@@H](C)[C@H](OC)COC(=O)CCC[C@H]1C`, the activity, negative = inhibition is -7% [at 11.4 µM] (inactive).
The same measure, in the same setting: for `C[C@@H]1CCCC(CC(=O)O)(CC(=O)O)C1` the value was 9.77% [at 11.4 µM] (inactive).
As for `COc1ccc(Cc2nnc(NC(=O)c3ccco3)s2)cc1`, the AC50 is 2.82 µM (active).
In the case of `COC(=O)N1CCC2(CC1)CN(c1ccncc1)C2`, the AC50 result is “inactive”.
Turning to `COCn1c2ccccc2c2nnc(C(C)=O)nc21`, the activity, negative = inhibition was 13.8% [at 11.4 µM] (inactive) and -8.55% [at 11.4 µM] (inactive).
With `Cc1nc2cnc(Nc3ccccc3)nc2n(Cc2cccs2)c1=O`, the AC50 entry was “inactive”.
As for `COc1cc2ccc(=O)oc2cc1O`, the AC50 entry was “inactive”.
The same measure, in the same setting: the result for `N#Cc1ccc(CN2CC3(CCN(C(=O)c4cc(C(F)(F)F)cc(C(F)(F)F)c4)CC3)C2)cc1` reads “inactive”; that for `CCCc1nnc(NC(=O)Cn2cnc3ccccc3c2=O)s1`, 17.8 µM (active); that for `CCCCSc1ccc2nc(-c3ccc(C#N)cc3)cn2c1`, 3.55 µM (active).
On the same count and under the same terms, the result for `CCOC(=O)C1C(=O)C=C(c2ccc(C)cc2)CC1c1ccco1` (centres undefined) reads 3.16 µM (active); that for `Cc1csc(NC(=O)Cc2c[nH]c3ccccc23)n1`, 12.6 µM (active).
In the case of `O=C(CN1CCN(C2CCCCC2)CC1)NCCC1=CCCCC1`, the AC50 entry was “inactive”.
For the compound `N#CC(C#N)=NNc1ccc2cn[nH]c2c1`, the AC50 was 2.51 µM (active).
As for `CC(C)c1ccc(NC(=O)N(CCc2nc3ccccc3[nH]2)C2CCCC2)cc1`, the AC50 is 7.94 µM (active).
As to `CN1CCN2c3ncccc3Cc3ccccc3C2C1` (centres undefined), the AC50 is 0.0501 µM (active).
On the same count and under the same terms, for `Cc1sc2ncn(CC(=O)NCCCC(=O)N3CCN(c4ncccn4)CC3)c(=O)c2c1C` the value was 11.2 µM (active); for `Cc1cc2ncn(/N=C/c3ccc([N+](=O)[O-])o3)c2cc1C`, “inactive”; for `COc1ccc(-c2ccc(N)[n+](CCCC(=O)O)n2)cc1`, “inactive”.
As for `Cc1ccccc1-c1nc(Nc2ccncc2)c2ccccc2n1`, the activity, negative = inhibition is -3.63% [at 2.29 µM] (inactive).
In the case of `C[C@@H]1Cc2ccccc2N1NC(=O)c1ccc(Cl)c(S(N)=O)c1` (some centres undefined), the AC50 result is “inactive”.
Take `CC(=O)N1CCc2cc(Br)cc(S(=O)(=O)N3CCN(C(=O)c4ccco4)CC3)c21`: the AC50 was 5.01 µM (active).
For the compound `COc1ccc2[nH]c(-c3ccccc3)c(CCNC(C)=O)c2c1`, the concentration at half-maximal activity (AC50) was 15.8 µM (active).
Consider `COc1ccc2[nH]cc(CCNc3ncnc4ccc(-c5ccccc5C#N)cc34)c2c1`, for which the half-maximal activity concentration (AC50) was 0.316 µM (active).
Same read-out and setting: for `Cc1ccc(CNC(=O)COC(=O)c2cnccn2)cc1` the value was “inactive”.
Regarding `CC[N+](C)(CC)CCN1C(=O)c2ccccc2S1(=O)=O`, the activity, negative = inhibition was -0.798% [at 11.4 µM] (inactive).
As for `CN(c1ccc(C(=O)NCc2ccccn2)cc1)S(C)(=O)=O`, the AC50 entry is “inactive”.
Regarding `Cc1ccccc1-c1cc(Nc2ccccc2)ncn1`, the activity, negative = inhibition is 20.2% [at 2.29 µM] (inactive).
`O=C(O)c1ccc2c3c1cccc3c(=O)n1c3ccccc3nc21`: the AC50 was 0.158 µM (active).
The same measure, in the same setting: for `CNCCc1ccccn1` the value was “inactive”.
For the compound `O=C(O)CCSCc1ccccc1`, the activity, negative = inhibition is 24.2% [at 11.4 µM] (inactive).
